Data on 18 molecules can be found in the supplement of paper PMC13380429.

Values without a mark were called inactive.

The experiment has as its system Vero E6 infected with SARS-CoV-2. The experiment can be described thus: SARS-CoV-2 infection rate relative to infected DMSO; higher = more infection, active = 60 or less. The conditions noted are these: 24 h.
For the molecule `O=C(Nc1ccccc1F)N[C@H]1N=C(c2ccccc2)c2ccccc2NC1=O` (10 µM), the SARS-CoV-2 infection rate is 113%.

Take `Cc1cc(C(=O)Nc2nc3cccc(Cl)c3n2[C@@H]2CCCCN(C(=O)/C=C/CN(C)C)C2)ccn1` (0.833333 µM): the SARS-CoV-2 infection rate was 110%.

Take `Cn1c(N2CCCCS2(=O)=O)nc(C(=O)NCc2ccc(F)cc2)c(O)c1=O` (10 µM): the SARS-CoV-2 infection rate was 104%.

Turning to `CCN1CCC[C@H]1CNC(=O)c1c(O)c(Cl)cc(Cl)c1OC` [raclopride] (10 µM), the SARS-CoV-2 infection rate was 104%.

`COc1cccc(N2CCN(C3=Nc4c(F)cccc4[C@H](CC(=O)O)N3c3cc(C(F)(F)F)ccc3OC)CC2)c1` [letermovir] (10 µM): the SARS-CoV-2 infection rate is 109%.

Take `CCOC(=O)c1ccc(OCCC2CCN(c3ccc(C)nn3)CC2)cc1` [pirodavir] (10 µM): the SARS-CoV-2 infection rate is 104%.

For `C[C@@H](N)[C@H]1CC[C@H](C(=O)Nc2ccncc2)CC1` (10 µM), the SARS-CoV-2 infection rate was 106%.

On to `Cn1cc(-c2ccc(S(=O)(=O)n3ccc(/C=C/C(=O)Nc4ccccc4N)c3)cc2)cn1` (10 µM), for which the SARS-CoV-2 infection rate was 105%.

Regarding `O=C(O)Cn1c2c(c3cc(F)ccc31)CN(C(=O)c1cccc3ccccc13)CC2` [setipiprant] (10 µM), the SARS-CoV-2 infection rate is 108%.

For `Nc1nc(F)nc2c1ncn2[C@@H]1O[C@H](COP(=O)(O)O)[C@@H](O)[C@@H]1O` [fludarabine-phosphate] (10 µM), the SARS-CoV-2 infection rate is 82.5%.

On to `c1ccc2c(-c3cnn4cc(-c5ccc(N6CCNCC6)cc5)cnc34)ccnc2c1` (10 µM), for which the SARS-CoV-2 infection rate was 108%.

Regarding `CCCC[P+](CCCC)(CCCC)Cc1ccc(NC(=O)[C@H](Cc2ccc3ccccc3c2)N/C(=N/C2CCCCC2)NC2CCCCC2)cc1` (10 µM), the SARS-CoV-2 infection rate is 92%.

For `CN[C@H](CC(C)C)C(=O)N[C@H]1C(=O)N[C@@H](CC(N)=O)C(=O)N[C@H]2C(=O)N[C@H]3C(=O)N[C@H](C(=O)N[C@H](C(=O)O)c4cc(O)cc(O)c4-c4cc3ccc4O)[C@H](O)c3ccc(c(Cl)c3)Oc3cc2cc(c3O[C@@H]2O[C@H](CO)[C@@H](O)[C@H](O)[C@H]2O[C@H]2C[C@](C)(N)[C@H](O)[C@H](C)O2)Oc2ccc(cc2Cl)[C@H]1O` (10 µM), the SARS-CoV-2 infection rate is 104%.

On to `Oc1cc(O)c(Cl)cn1` [gimeracil] (10 µM), for which the SARS-CoV-2 infection rate was 107%.

In the case of `COc1ccc(Cc2nccc3cc(OC)c(OC)cc23)cc1OC` [papaverine] (10 µM), the SARS-CoV-2 infection rate was 105%.

For the molecule `CC(C)CC(NC(=O)OCC1c2ccccc2-c2ccccc21)C(=O)O` (stereo in doubt) (10 µM), the SARS-CoV-2 infection rate was 96%.

Turning to `Cc1c2oc3c(C)ccc(C(=O)N[C@@H]4C(=O)N[C@H](C(C)C)C(=O)N5CCC[C@H]5C(=O)N(C)CC(=O)N(C)[C@@H](C(C)C)C(=O)O[C@@H]4C)c3nc-2c(C(=O)N[C@@H]2C(=O)N[C@H](C(C)C)C(=O)N3CCC[C@H]3C(=O)N(C)CC(=O)N(C)[C@@H](C(C)C)C(=O)O[C@@H]2C)c(N)c1=O` [dactinomycin] (10 µM), the SARS-CoV-2 infection rate was 109%.

Turning to `C[N+](C)(C)CCOC(=O)CCC(=O)OCC[N+](C)(C)C` [succinylcholine-chloride] (10 µM), the SARS-CoV-2 infection rate is 110%.
